Bioassay records as filed in PubChem.
GRK2 inh – human GRK2 inhibition via aptamer displacement. hit rate 0.59% among 330,000. P25098. bead flow cytometry, FAM-aptamer displacement from GRK2. inhibition of aptamer binding, % at 10 µM;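 active = inhibition of aptamer binding above 40%, roughly 3 SD of noise, on plates passing a quality check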;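 also: median bead fluorescence of bound FAM aptamer so fluorescent compounds give negative values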
MEKK2mut PB1 HTS – signal of MEK5 binding to mutant human MEKK2 PB1 domain | bead flow cytometry, Alexa488-MEK5 binding to MEKK2 mutant | percent response, % at 10 µM | hit rate 0.35% among 290,000 | AID 1530; in the data active = percent response above about 24%, passing the limit was not always enough
MEKK2wt PB1 HTS – raises or lowers MEK5 binding to wildtype human MEKK2 PB1 domain; Q9Y2U5; bead flow cytometry, Alexa488-MEK5 binding to MEKK2 WT; actives lie on both sides; hit rate 1.1% among 290,000; AID 1531; binding response (% of control), % at 10 µM; in the data active = binding response below about 67% or above about 130%
MEKK3 PB1 HTS – modulators (inhibitors or enhancers) of MEK5 binding to human MEKK3 PB1 domain | Q99759 | bead-based flow cytometry, Alexa488-MEK5 binding to MEKK3; actives lie on both sides; 0 = blocked by unlabeled MEK5, 100 = vehicle | binding response (% of control), % at 10 µM | hit rate 1.4% among 290,000;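 active = binding response more than 3 SD above or below the average of its plate-row segment, actives on both sides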;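 also: Alexa488 bead fluorescence after subtracting the streptavidin-only scavenger bead signal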
Target sequence (Q99759 whole entry, looked up, the tested form may be a part): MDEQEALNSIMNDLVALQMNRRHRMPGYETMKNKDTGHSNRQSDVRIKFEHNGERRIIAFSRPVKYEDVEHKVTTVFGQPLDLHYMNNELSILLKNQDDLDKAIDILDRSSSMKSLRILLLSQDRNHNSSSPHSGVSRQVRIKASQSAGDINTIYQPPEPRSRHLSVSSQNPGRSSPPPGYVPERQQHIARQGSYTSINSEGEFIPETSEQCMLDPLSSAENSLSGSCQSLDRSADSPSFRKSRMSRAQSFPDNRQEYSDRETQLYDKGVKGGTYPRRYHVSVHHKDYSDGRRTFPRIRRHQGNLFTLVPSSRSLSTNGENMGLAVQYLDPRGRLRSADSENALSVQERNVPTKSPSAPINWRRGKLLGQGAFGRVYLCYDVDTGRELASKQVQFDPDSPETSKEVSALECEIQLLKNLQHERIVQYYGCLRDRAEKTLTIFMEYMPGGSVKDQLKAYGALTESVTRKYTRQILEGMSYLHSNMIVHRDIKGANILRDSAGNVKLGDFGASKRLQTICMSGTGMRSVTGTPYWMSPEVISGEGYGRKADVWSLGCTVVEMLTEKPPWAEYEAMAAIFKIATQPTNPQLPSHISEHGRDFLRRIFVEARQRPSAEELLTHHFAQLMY
MEKK2wt confirm – raises or lowers MEK5 binding to wildtype human MEKK2, retest; shares compounds with MEKK3 PB1 HTS; hit rate 2.4% among 5,900; bead flow cytometry, Alexa488-MEK5 binding to MEKK2 WT; actives lie on both sides; AID 1892; binding response (% of control), % at 10 µM; in the data active = binding response below about 16% or above about 210%; inactive = in between
MEKK2mut confirm – signal of MEK5 binding to mutant human MEKK2, retest; shares compounds with MEKK3 PB1 HTS; bead flow cytometry, Alexa488-MEK5 binding to MEKK2 mutant; percent response, % at 10 µM; hit rate 2% among 5,900; in the data active = percent response mostly above about 71%, no sharp cut-off; inactive = mostly below about 38%;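 also: higher means compound restores mutant binding toward wildtype level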
MEKK3-MEK5 inh – MEKK3-MEK5 PB1 inhibition, single concentration confirmation; shares compounds with MEKK3 PB1 HTS; bead flow cytometry, Alexa488-MEK5 binding to MEKK3; active compounds read low; binding response (% of control), % at 10 µM; hit rate 1.8% among 5,900; AID 1894;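 active = binding response below 72% of control, or above a set upper limit, though filed actives all read lower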;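 also: lower values mean stronger disruption of MEK5 binding to MEKK3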
Large screens that a line does not name were inactive (follow-up assays come after a bar, where shown); [ ] = remark or other dose. Only some compounds are listed: those with a hit (about 2.5% of all), similar ones and a draw of the others.

CC(=O)c1ccc(NC(=O)C2CCCO2)cc1 (stereo not drawn)	none
COc1cc(/C=N/OCC(=O)Nc2ccc(OC(F)F)cc2)ccc1OCc1ccccc1	MEKK3 PB1 HTS 135.0 | MEKK2wt confirm inactive | MEKK2mut confirm inactive | MEKK3-MEK5 inh inactive
O=C(Nc1ccc2nc(-c3cccs3)c(-c3cccs3)nc2c1)NC1CC1	MEKK2wt PB1 HTS 20[inhibitor], MEKK3 PB1 HTS 68[inhibitor] | MEKK2wt confirm inactive | MEKK2mut confirm inactive | MEKK3-MEK5 inh inactive
CCOc1ccc(-c2cnc(N)n2C)cc1	none
NCC12CC3CC(C1)CC(c1ccc(Br)cc1)(C3)C2	MEKK2wt PB1 HTS 153 | MEKK2wt confirm inactive | MEKK2mut confirm inactive | MEKK3-MEK5 inh inactive
Nc1nc(NC(=O)c2ccc(Cl)cc2)nn1-c1ccccc1	none
Cn1nnc2ccccc2c1=O	MEKK3 PB1 HTS 141 | MEKK2wt confirm inactive | MEKK2mut confirm inactive | MEKK3-MEK5 inh inactive
O=[N+]([O-])c1ccc2nc(-c3ccncc3)[nH]c2c1	none
CCOC(=O)c1c(NC(=O)C(=O)N/N=C/c2ccccc2O)sc2c1CCCCC2	MEKK3 PB1 HTS 137.0 | MEKK2wt confirm inactive | MEKK2mut confirm inactive | MEKK3-MEK5 inh inactive
CCCOc1ccc(C(=O)NCC(c2cccs2)N(C)C)cc1OC (stereo not drawn)	MEKK3 PB1 HTS 146.0 | MEKK2wt confirm inactive | MEKK2mut confirm inactive | MEKK3-MEK5 inh inactive
Cc1cc(Cl)ccc1OCCCC(=O)NO	none
CC(C)Cn1c(NCCO)nc2ccccc21	MEKK3 PB1 HTS 61[inhibitor] | MEKK2wt confirm inactive | MEKK2mut confirm inactive | MEKK3-MEK5 inh inactive
NS(=O)(=O)c1ccc(Nc2ncccc2[N+](=O)[O-])cc1	MEKK2wt PB1 HTS 0.0[inhibitor], MEKK3 PB1 HTS 1.0[inhibitor] | MEKK2wt confirm inactive | MEKK2mut confirm inactive | MEKK3-MEK5 inh inactive
Cc1ccc(Sc2ccc(NC(=O)CCl)cc2)c(C)c1	none
COc1cc(C(=O)OC(C)C(=O)NC2CCCCC2C)c([N+](=O)[O-])cc1OC (stereo not drawn)	none (no result: MEKK2mut PB1 HTS, MEKK2wt PB1 HTS, MEKK3 PB1 HTS)
Fc1ccc(C2=Nc3cccc4cccc(c34)N2)cc1	none
COCCNC(=O)C(C)OC(=O)c1cc2sccc2n1C (stereo not drawn)	none
O=C(CC1C(=O)NCCN1CCCc1ccccc1)NCCc1ccccc1Cl (stereo not drawn)	MEKK2mut PB1 HTS 31.0 | MEKK2wt confirm inactive | MEKK2mut confirm inactive | MEKK3-MEK5 inh inactive
